The results in this text go back to the OligoGym collection.
Note: reference of the scale not given here.

One experiment deals with ZNF512B. As to the kind of experiment: pooled miR-30 sensor sort-seq; sequence = guide strand. The settings on record: shRNA.
For TTGGACTTGAACTGCTTCCGGC, the sensor-assay potency score (higher = more potent) was -0.182.
Still for that read-out and setting: under TTTCGTAACTGTCACAAGCTTT stands -0.797; under TTTGGACTTGAACTGCTTCCGG, 0.34; under TTCGGAACCAGTTCTCTGCGTG, -0.0926.
The sequence TTTTTCTTCCCTTCTGTCTTGT came in with a sensor-assay potency score (higher = more potent) of 0.00205.
Same read-out and setting: under TTCGTAACTGTCACAAGCTTTG stands -1.03; under TTGCTGACTCCCACCTTCCGGC, -0.809.
On the same count and under the same terms, under TAGTGTGGTAGTTGAGGCCGGC stands -0.21; under TGAGTTTGGACACTTCACCCTC, -0.0834.
In turn, TACTTGAGCCCGTAGATGCTGG registered a sensor-assay potency score (higher = more potent) of -0.743.
On the same count and under the same terms, with TTGAAGGGCATCAAGCTTCTGC the figure was 0.255.

For a further experiment, the target named is ZNF517. The experiment is described as above. The settings on record: shRNA.
In turn, TTCAGCGTGTAGCTCCTGCGGA showed a sensor-assay potency score (higher = more potent) of -0.596.
Same read-out and setting: with TCGTTGAGGGTGAACCTGCGGC the figure was -0.629; with TTCTCTGCAGAGGAGACTCCAT, -1.52; with TCGTTCAGCGTGTAGCTCCTGC, -0.267.
Same read-out and setting: with TTTGGCAACAAGAAAGCCTAGT the figure was 0.561.
The same measure, in the same setting: under TTGTGAAGTACACAGCCACATC stands -1.38; under TCCTTGTGAAGTACACAGCCAC, -1.39; under TTCTGGTGCTGCAGCAGCCGGG, -1.68.
In the case of TTGAGGGTGAACCTGCGGCAGA, the sensor-assay potency score (higher = more potent) is -1.5.
TTGTATCTGAACGCCTTGCCGC registered a sensor-assay potency score (higher = more potent) of -1.19.
Turning to TGCTCGTTGAGGGTGAACCTGC, the sensor-assay potency score (higher = more potent) was -1.07.
In turn, TCTTCCTGCAGAACCCTTGGGG registered a sensor-assay potency score (higher = more potent) of -0.177.

A further experiment deals with ZNF543. The experiment is described as above. The note with it: shRNA.
Take TTTCACTCCAGTGTGAATCTGT: the sensor-assay potency score (higher = more potent) turned out to be 0.767.
Same read-out and setting: with TTCAGAACTCATTTTCTCCAGC the figure was 0.596.
In the case of TTCTGTGTAATCTTTGTACATA, the sensor-assay potency score (higher = more potent) is -0.793.
TGTAGTGTCGAATGAAACCTGG gave a sensor-assay potency score (higher = more potent) of -0.172.
The sequence TAATCTTTGTACATACACCATC had a sensor-assay potency score (higher = more potent) of -0.698.
On the same count and under the same terms, with TCTTTGTACATACACCATCATC the figure was -1.6; with TTCACTTGAGTGTGAATCCGTT, -0.0362; with TTGTACATACACCATCATCTGA, -0.467.
With TAGGAATTTTTCTCTTCGCGAA, the sensor-assay potency score (higher = more potent) was -0.467.
Same read-out and setting: under TTTTTAAACACTTTCCCGCATT stands -0.669.
For the sequence TTCTTTTTAAACACTTTCCCGC, the sensor-assay potency score (higher = more potent) was -0.356.
On the same count and under the same terms, under TTCTGTTGAAACTTGTTTCTGT stands 0.852.

A further experiment concerns the target ZNF548. The experiment is described as above. The note with it: shRNA.
As for TTTCTGGTGATGAACCAGGTGA, the sensor-assay potency score (higher = more potent) was -0.687.
The same measure, in the same setting: with TTATAAGGTCTTTCTCCGGTGT the figure was -0.00393; with AATTCCATTGTGCTCAACCAGG, -1.53; with TAACCTCTGACACTCCTACAGA, -0.754.
Sequence TTCACTAGTGTGAACTGTCTGA returned a sensor-assay potency score (higher = more potent) of 0.39.
